# Read-outs that look alike come from different tables or passages of the source.
# Columns and labels:
# Settings in all cases: n = 1
# GRK7 = test system: GRK7
# GSK3A = test system: GSK3A
# GSK3B = test system: GSK3B
# HASPIN = test system: T1, HASPIN
# T1 construct: gene GSG2
# HCK = test system: HCK
# HIPK1 = test system: HIPK1
# HIPK2 = test system: HIPK2
# HIPK3 = test system: HIPK3
# HIPK4 = test system: HIPK4
# HPK1 = test system: HPK1
# HUNK = test system: HUNK
# ICK = test system: ICK
# IGF1R = test system: IGF1R
# IKK-alpha = test system: T2, IKK-alpha
# T2 construct: gene CHUK
# IKK-beta = test system: T3, IKK-beta
# T3 construct: gene IKBKB
# IKK-epsilon = test system: T4, IKK-epsilon
# T4 construct: gene IKBKE
# INSRR = test system: INSRR
# INSR = test system: INSR
# IRAK1 = test system: IRAK1
# IRAK3 = test system: IRAK3
# [1] = concentration: 1 μM, replicates: in singlicate
# 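Also: KINOMEscan kinase panel screen.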
structure (smiles),measurement,setting,value
Clc1cc(Cl)cc(Nc2ccnc(Nc3cc(Cl)cc(Cl)c3)n2)c1 [GSK175726],%Inh,GRK7; [1],0%
same,%Inh,GSK3A; [1],30%
same,%Inh,GSK3B; [1],0%
same,%Inh,HASPIN; [1],0%
same,%Inh,HCK; [1],10%
same,%Inh,HIPK1; [1],32%
same,%Inh,HIPK2; [1],1%
same,%Inh,HIPK3; [1],7%
same,%Inh,HIPK4; [1],0%
same,%Inh,HPK1; [1],38%
same,%Inh,HUNK; [1],0%
same,%Inh,ICK; [1],7%
same,%Inh,IGF1R; [1],16%
same,%Inh,IKK-alpha; [1],0%
same,%Inh,IKK-beta; [1],10%
same,%Inh,IKK-epsilon; [1],39%
same,%Inh,INSRR; [1],0%
same,%Inh,INSR; [1],13%
same,%Inh,IRAK1; [1],15%
same,%Inh,IRAK3; [1],2%
Cn1cncc1-c1ccc2ncnc(Nc3ccc(OCc4ccccc4)cc3)c2c1 [GW320571],%Inh,GRK7; [1],0%
same,%Inh,GSK3A; [1],0%
same,%Inh,GSK3B; [1],4%
same,%Inh,HASPIN; [1],10%
same,%Inh,HCK; [1],0%
same,%Inh,HIPK1; [1],41%
same,%Inh,HIPK2; [1],49%
same,%Inh,HIPK3; [1],51%
same,%Inh,HIPK4; [1],13%
same,%Inh,HPK1; [1],32%
same,%Inh,HUNK; [1],0%
same,%Inh,ICK; [1],0%
same,%Inh,IGF1R; [1],24%
same,%Inh,IKK-alpha; [1],0%
same,%Inh,IKK-beta; [1],0%
same,%Inh,IKK-epsilon; [1],0%
same,%Inh,INSRR; [1],22%
same,%Inh,INSR; [1],3%
same,%Inh,IRAK1; [1],11%
same,%Inh,IRAK3; [1],3%
COc1cc2nccc(Nc3ccc(NC(=O)c4ccc(C)cc4)c(O)c3)c2cc1OC.Cl [GW440132],%Inh,GRK7; [1],0%
same,%Inh,GSK3A; [1],4%
same,%Inh,GSK3B; [1],0%
same,%Inh,HASPIN; [1],0%
same,%Inh,HCK; [1],0%
same,%Inh,HIPK1; [1],6%
same,%Inh,HIPK2; [1],0%
same,%Inh,HIPK3; [1],0%
same,%Inh,HIPK4; [1],3%
same,%Inh,HPK1; [1],24%
same,%Inh,HUNK; [1],28%
same,%Inh,ICK; [1],0%
same,%Inh,IGF1R; [1],0%
same,%Inh,IKK-alpha; [1],0%
same,%Inh,IKK-beta; [1],3%
same,%Inh,IKK-epsilon; [1],0%
same,%Inh,INSRR; [1],0%
same,%Inh,INSR; [1],0%
same,%Inh,IRAK1; [1],0%
same,%Inh,IRAK3; [1],14%
Cc1ccc(NC(=O)Nc2cccc(C(F)(F)F)c2)cc1 [GSK955403],%Inh,GRK7; 1 µM,10%
same,%Inh,GSK3A; 1 µM,0%
same,%Inh,GSK3B; 1 µM,0%
same,%Inh,HASPIN; 1 µM,12%
same,%Inh,HCK; 1 µM,0%
same,%Inh,HIPK1; 1 µM,8%
same,%Inh,HIPK2; 1 µM,0%
same,%Inh,HIPK3; 1 µM,0%
same,%Inh,HIPK4; 1 µM,0%
same,%Inh,HPK1; 1 µM,0%
same,%Inh,HUNK; 1 µM,0%
same,%Inh,ICK; 1 µM,0%
same,%Inh,IGF1R; 1 µM,0%
same,%Inh,IKK-alpha; 1 µM,0%
same,%Inh,IKK-beta; 1 µM,0%
same,%Inh,IKK-epsilon; 1 µM,0%
same,%Inh,INSRR; 1 µM,0%
same,%Inh,INSR; 1 µM,0%
same,%Inh,IRAK1; 1 µM,0%
same,%Inh,IRAK3; 1 µM,100%
Cc1c(O)cccc1Nc1ccnc2ccc(C(F)(F)F)cc12.Cl [GW466413],%Inh,GRK7; [1],0%
same,%Inh,GSK3A; [1],9%
same,%Inh,GSK3B; [1],0%
same,%Inh,HASPIN; [1],34%
same,%Inh,HCK; [1],43%
same,%Inh,HIPK1; [1],0%
same,%Inh,HIPK2; [1],0%
same,%Inh,HIPK3; [1],0%
same,%Inh,HIPK4; [1],0%
same,%Inh,HPK1; [1],3%
same,%Inh,HUNK; [1],93.4%
same,%Inh,ICK; [1],0%
same,%Inh,IGF1R; [1],0%
same,%Inh,IKK-alpha; [1],8%
same,%Inh,IKK-beta; [1],0%
same,%Inh,IKK-epsilon; [1],0%
same,%Inh,INSRR; [1],0%
same,%Inh,INSR; [1],0%
same,%Inh,IRAK1; [1],0%
same,%Inh,IRAK3; [1],0%
COC(=O)c1c(-c2ccccc2)c2cc(OC)ccc2c(=O)n1Cc1ccccc1,%Inh,GRK7; [1],24%
same,%Inh,GSK3A; [1],14%
same,%Inh,GSK3B; [1],18%
same,%Inh,HASPIN; [1],3%
same,%Inh,HCK; [1],22%
same,%Inh,HIPK1; [1],7%
same,%Inh,HIPK2; [1],11%
same,%Inh,HIPK3; [1],3%
same,%Inh,HIPK4; [1],0%
same,%Inh,HPK1; [1],0%
same,%Inh,HUNK; [1],0%
same,%Inh,ICK; [1],0%
same,%Inh,IGF1R; [1],0%
same,%Inh,IKK-alpha; [1],5%
same,%Inh,IKK-beta; [1],4%
same,%Inh,IKK-epsilon; [1],0%
same,%Inh,INSRR; [1],9%
same,%Inh,INSR; [1],0%
same,%Inh,IRAK1; [1],11%
same,%Inh,IRAK3; [1],12%
CS(=O)(=O)c1ccc(-c2c(-c3ncn[nH]3)sc(N3CCOCC3)c2C#N)cc1,%Inh,GRK7; [1],43%
same,%Inh,GSK3A; [1],0%
same,%Inh,GSK3B; [1],24%
same,%Inh,HASPIN; [1],0%
same,%Inh,HCK; [1],43%
same,%Inh,HIPK1; [1],38%
same,%Inh,HIPK2; [1],24%
same,%Inh,HIPK3; [1],28%
same,%Inh,HIPK4; [1],8%
same,%Inh,HPK1; [1],0%
same,%Inh,HUNK; [1],0%
same,%Inh,ICK; [1],0%
same,%Inh,IGF1R; [1],7%
same,%Inh,IKK-alpha; [1],36%
same,%Inh,IKK-beta; [1],29%
same,%Inh,IKK-epsilon; [1],24%
same,%Inh,INSRR; [1],15%
same,%Inh,INSR; [1],0%
same,%Inh,IRAK1; [1],0%
same,%Inh,IRAK3; [1],100%
COC(=O)c1c(-c2ccccc2)c2cc(C(=O)O)ccc2c(=O)n1Cc1ccccc1,%Inh,GRK7; [1],0%
same,%Inh,GSK3A; [1],0%
same,%Inh,GSK3B; [1],0%
same,%Inh,HASPIN; [1],31%
same,%Inh,HCK; [1],0%
same,%Inh,HIPK1; [1],14%
same,%Inh,HIPK2; [1],0%
same,%Inh,HIPK3; [1],0%
same,%Inh,HIPK4; [1],0%
same,%Inh,HPK1; [1],0%
same,%Inh,HUNK; [1],43%
same,%Inh,ICK; [1],0%
same,%Inh,IGF1R; [1],4%
same,%Inh,IKK-alpha; [1],0%
same,%Inh,IKK-beta; [1],0%
same,%Inh,IKK-epsilon; [1],0%
same,%Inh,INSRR; [1],7%
same,%Inh,INSR; [1],0%
same,%Inh,IRAK1; [1],18%
same,%Inh,IRAK3; [1],0%
